ALDH1A1 block = blocks purified human ALDH1A1 activity. P00352. Purified ALDH1A1, NADH fluorescence, propionaldehyde substrate. Potency, µM (series often up to 75.3 µM), inactives show at the top dose activity, negative = inhibition, actives largely listed as inhibitors. 220,000 tested, 7.3% active;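 note: potency is the fitted concentration of half-maximal effect; plate controls were no enzyme wells and a reference inhibitor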
HPGD block = blocks human HPGD enzyme activity; P15428; purified HPGD, NADH fluorescence kinetic, PGE2 substrate; Potency, µM, for the others: at the highest dose activity change, negative = inhibition, usual class: inhibitors; 150,000 tested, 4.3% active; AID 894; note: potency is the fitted concentration of half-maximal effect
Target sequence (P15428 whole entry, looked up): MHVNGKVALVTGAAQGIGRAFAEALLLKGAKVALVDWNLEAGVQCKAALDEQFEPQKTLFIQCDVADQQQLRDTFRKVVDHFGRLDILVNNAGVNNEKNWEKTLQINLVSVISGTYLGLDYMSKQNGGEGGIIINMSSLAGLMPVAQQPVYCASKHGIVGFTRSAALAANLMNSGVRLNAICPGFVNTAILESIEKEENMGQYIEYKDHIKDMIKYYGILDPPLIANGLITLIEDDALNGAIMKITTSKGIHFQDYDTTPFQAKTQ
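NADH formation kinetics: reaction with 30 uM PGE2 and 1 mM NAD+ (final), 20 nM enzyme, Tris-HCl pH 8 with Tween 20, after 15 min compound preincubation at room temperature. Fluorescence change, last versus first of five reads.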
IMPase inh = IMPase inhibition in cells. P97697. AID 901. CHO-M1 cells, IP1 accumulation, HTRF TR-FRET ratio. inhibition (IP1 accumulation), % at 46.1 µM. 120,000 tested, under 10 active; active = well fitted curve in the direction sought with a large enough effect in the signal ratio, not every such curve was filed as active; inconclusive = small, poorly fitted or top-dose-only effect, or a change in a side signal; inactive = no such curve, though single readings can be large or run the other way; the % refers to the signal ratio;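 note: cells stimulated with carbachol in lithium chloride buffer; plate controls were DMSO basal wells for no effect and reference inhibitor wells for full effect; higher means more IMPase inhibition seen as more IP1 and lower FRET ratio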
Target sequence (P97697 whole entry, looked up): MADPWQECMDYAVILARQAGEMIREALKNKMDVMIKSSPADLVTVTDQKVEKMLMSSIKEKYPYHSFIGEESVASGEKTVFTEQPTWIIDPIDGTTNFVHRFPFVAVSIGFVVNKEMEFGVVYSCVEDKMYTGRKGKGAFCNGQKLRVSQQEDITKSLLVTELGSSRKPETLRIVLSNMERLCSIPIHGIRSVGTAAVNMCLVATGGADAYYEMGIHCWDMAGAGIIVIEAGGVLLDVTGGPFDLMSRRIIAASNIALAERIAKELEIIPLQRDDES
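Carbachol-driven Gq signalling in CHO-M1 cells (2000/well) generates IP1. Compounds that block IMPase raise IP1 and so reduce the FRET signal from Eu-anti-IP1 and d2-IP1 after a 10 min room-temperature lysis.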
The depositor's hits bear a star; ? = inconclusive; nt = no result given; [ ] = another dose, or the depositor's remark. Rows were chosen to be rich in hits. Some 9% of all compounds tested hit in one or more screens of this group. Unless noted, calls come from the whole dose curve; as a rule, active = well fitted inhibition curve with a large enough effect (not every such curve was filed as active); inconclusive = small, poorly fitted or top-dose-only effect, or another doubt; inactive = no such curve, though single readings can be large or run the other way. Unless noted, % is set by controls: 0 for no effect and ±100 for the full control effect.

SMILES	ALDH1A1 block	HPGD block	IMPase inh
Cc1ccc(NC(=O)NC2(C(=O)NCc3ccco3)CCCCC2)cc1	-4.5%	-8.0%	-1.1
COCCOC(=O)c1[nH]c2c(c1C)C(=O)CC(c1ccc(F)cc1)C2 (stereo unspecified)	5.2%	-5.7%	3.7
O=C(O)CNc1nc(-c2ccccc2)c2cc([N+](=O)[O-])ccc2n1	17.8µM*	-20.6%	15.8
CC1CCc2cc(F)ccc2N1C(=O)CSc1nnc(-c2cccs2)n1C (stereo unspecified)	-12.4%	nt	-1.1
CCOC(=O)c1ccc(N2Cc3ccccc3C2)cc1O	20µM*	-17.7%	-9.7
COc1ccc(N2CCN(C(=O)CSc3nnc(Cn4nnc5ccccc54)n3C)CC2)cc1	14.1µM*	-14.7%	-0.1
COc1ccc(S(=O)(=O)N2c3cc(Cl)ccc3Oc3nc4ccccc4nc32)cc1	-15.0%	-7.6%	-10.4
C=CCn1c(N2C(=O)CC(Cc3ccccc3)C2=O)nc2ccccc21 (stereo unspecified)	1.6%	-1.3%	1.4
Cc1cccc(NC(=O)CSc2nnc(N)s2)c1	nt	nt	-4.2
COC(=O)CC1=NN(c2ccccc2)C(=O)/C1=C\c1ccc(OC)cc1	?	14.1µM*	nt
Cn1c(N)c(C(=O)/C=C/c2ccccc2)c(=O)[nH]c1=O	-6.8%	nt	nt
CCCC12CN3CCN(CC(C3)/C1=N\NC(=O)c1ccccc1N)C2	?	?	4.2
CCC(c1nnnn1C1CCCCC1)N(Cc1ccco1)Cc1cc2ccc(OC)cc2[nH]c1=O (stereo unspecified)	?	-25.9%	-5.5
CC(C)C12CN3CC(C(C)C)(CN(C1)C3c1ccc3c(c1)OCO3)C2=O (stereo unspecified)	7.94µM*	3.4%	8.2
Cc1ccc2c(c1)C1C3CCC(C3)C1S(=O)N2 (stereo unspecified)	-0.3%	nt	nt
Cc1ccc(N(C(=O)Cn2nnc(-c3ccccc3)n2)C(C(=O)NC2CCCCC2)c2ccccn2)cc1C (stereo unspecified)	9.2%	-0.8%	nt
Cc1ccc(S(=O)(=O)NCc2ccncc2)c(C)c1C	31.6µM*	nt	nt
O=C(Cc1ccccc1)NC(=S)Nc1ccc2oc(-c3ccccc3F)nc2c1	?	-12.5%	11.1
Cc1ccc2cc(C(c3nnnn3Cc3ccccc3)N3CCN(c4ccccc4)CC3)c(=O)[nH]c2c1 (stereo unspecified)	25.1µM*	-8.7%	-0.8
CCN(C(=O)c1ccc2c(Cl)c3c(nc2c1)CCC3)c1ccc(C)c(C)c1	14.1µM*	?	nt
COc1ccc(COC(=O)N/N=C2/C[C@@H](O)[C@@H](O)[C@@H]3[C@@H]4C(=O)N(Cc5ccc6c(c5)OCO6)C(=O)[C@H]4CC[C@@H]23)cc1	-9.7%[13.5 µM]	nt	nt
Cc1nc2ccccc2n1CC(=O)OCC(=O)NC1CC1	-0.6%	nt	nt
CC1=C(C(=O)OCC2CCCO2)C(c2ccc(C)o2)C2=C(CC(c3ccc(N(C)C)cc3)CC2=O)N1 (stereo unspecified)	10µM*	-8.5%	-9.4
Fc1ccc(C2c3[nH]c4ccccc4c3CCN2Cc2cccn2-c2ncccn2)cc1 (stereo unspecified)	10µM*	nt	nt
CN1CCN(C(=O)CCCOc2cc(=O)n(C)c3ccccc23)CC1	5.2%	-6.3%	-7.1
SMILES	ALDH1A1 block	HPGD block	IMPase inh
O=C(NCc1cccs1)C(=O)NCC1OCCCN1S(=O)(=O)c1cccs1 (stereo unspecified)	14.1µM*	nt	nt
CCOC(=O)c1ccc(NC(=O)Cn2ccc([N+](=O)[O-])n2)cc1	1.3%	nt	nt
O=S(=O)(c1ccccc1F)N1CCN(C(=S)NCc2ccccc2)CC1	15.8µM*	nt	nt
COc1ccc(Oc2ncc3nc(-c4cccs4)c(=O)n(Cc4cccc(OC)c4)c3n2)cc1	?	-15.7%	nt
Cc1nnc(SCc2cc([N+](=O)[O-])cc3c2OCOC3)n(N)c1=O	3.2%	nt	nt
C=CCNC(=O)NC(=O)COC(=O)/C(C#N)=C/c1cc(C)n(CC(C)C)c1C	14.0%	2.6%	9.7
C[N+](C)(C)/N=C\c1ccc(O)c(O)c1	6.9%[13.5 µM]	-4.2%	nt
COC(=O)[C@H](Cc1ccccc1)NC(=O)O[C@@H]1C(=O)c2ccc(OC)cc2O[C@H]1c1cccc(C(F)(F)F)c1	-1.1%	-14.8%	nt
O=C(c1ccco1)N1CCN(S(=O)(=O)Cc2ccccc2Cl)CC1	10µM*	nt	nt
N/C(Cc1ccccc1)=N\OC(=O)c1cccc2ccccc12	-6.1%	2.51µM*	nt
CS(=O)(=O)N1CCC(C(=O)Nc2ccc3c(c2)OCCO3)CC1	7.5%	-9.3%	-6.9
CCOC(=O)c1c(N)sc2c1CCC(CC)C2 (stereo unspecified)	?	?	-10.3
COc1ccccc1O	-7.3%	0.5%	nt
Cc1ccc(C(=O)COC(=O)c2c(C)cc(=O)oc2C)cc1[N+](=O)[O-]	?	-11.9%	nt
O=C(NNC(=O)C1CCC(C(=O)NNC(=O)c2cccs2)CC1)c1cccs1 (stereo unspecified)	1.9%	nt	nt
CN(C)S(=O)(=O)c1ccc(S(=O)(=O)N(CC(=O)Nc2ccccc2)Cc2ccco2)cc1	6.9%	1.3%	-5.2
CCOC(=O)c1sc(NC(=O)c2cc(-c3ccccc3C)nc3ccccc23)c(C#N)c1C	8.91µM*	15.8µM*	3.2
COc1cccc2c1[C@@H]1CN(CCCCn3c(=O)[nH]c4c(sc5ncc(-c6ccccc6)nc54)c3=O)C[C@H]1CO2	nt	nt	6.2
NC1=NS(=O)(=O)NC1c1ccc(Br)cc1 (stereo unspecified)	7.5%	nt	nt
Cn1c(=O)cc(OCCCC(=O)NC2CCCC2)c2ccccc21	2.8%	14.1µM*	4.0
CCC1S/C(=N/C(=O)NC2CCCCC2)NC1=O (stereo unspecified)	-2.7%	-13.6%	-7.1
O=S(=O)(c1ccccc1)N1CCC2(CCN(C(c3ccccc3)c3ccccc3)CC2)CC1	16.4%	1.2%	nt
CSc1nc2ccc(N3C(=O)C4CCCCC4C3=O)cc2s1 (stereo unspecified)	-7.6%	-9.1%	-6.3
CCOc1ccc(-n2c(N)c(C(=O)NCc3ccco3)sc2=S)cc1	22.4µM*	31.6µM*	11.3
Cc1ccc2nc3ccc(N4CCCCCCC4)nn3c(=O)c2c1	10µM*	-27.3%	6.4
SMILES	ALDH1A1 block	HPGD block	IMPase inh
CCCSC1=N/C(=C\c2ccc([N+](=O)[O-])o2)C(=O)S1	14.1µM*	nt	nt
C=CCc1ccc(OCc2ccc(C(=O)OC)o2)c(OC)c1	-0.8%	-21.2%	-4.9
CCC(=O)Nc1ccc(S(=O)(=O)Nc2ccccn2)cc1	-1.7%	nt	nt
S=c1[nH]nc(-c2cc(-c3ccccc3)n[nH]2)n1/N=C/c1cccc(Cl)c1	13.6%	nt	nt
CC1(C)Cc2ccccc2C(=C(C#N)C#N)N1	-8.9%	-3.7%	nt
COc1ccc(C2CC(c3ccc(Cl)cc3)=NN2C(=O)c2cccc([N+](=O)[O-])c2)cc1 (stereo unspecified)	-0.2%	-16.4%	4.2
Cc1ccc(/C=N/n2c(COc3ccccc3)n[nH]c2=S)s1	?	2.24µM*	6.7
CCN1CCN(c2nc(C)c3c(n2)CCCC3=O)CC1	8.7%	-11.4%	?
COc1ccc(N2CCN(C(=O)c3ccc(Br)cc3)CC2)c([N+](=O)[O-])c1	12.6µM*	nt	nt
CCC(C)C(=O)NCCc1ccc(S(N)(=O)=O)cc1 (stereo unspecified)	10.7%	-4.6%	nt
CC(NCc1ccccc1Cl)C(=O)Nc1ccc(C#N)cc1 (stereo unspecified)	13.6%	nt	nt
Oc1ccccc1C1Nc2cccc3cccc(c23)N1	23.8µM*	?	4.1
O=c1cc(-c2ccc(O)cc2)oc2cc(O[C@H]3OC(CO)C(O)C(O)C3O)cc(O)c12 (stereo partly specified)	-0.8%	-8.3%	nt
O=C(O)C1C2C=CC(O2)C1C(=O)Nc1ccccc1C(F)(F)F (stereo unspecified)	14.1µM*	-1.2%	2.1
Cc1ccc(C(=O)NNS(=O)(=O)c2ccccc2[N+](=O)[O-])cc1	-10.4%	-19.4%	11.4
COC1=CC(=O)C(C(=O)c2ccccc2)=CC1=O	?	4.47µM*	nt
N#Cc1c(/N=C/c2ccco2)sc2c1CCCCC2	14.1µM*	-27.6%	-3.1
Cc1ccc(Nc2nnc(SCc3nc4ccccc4c(=O)[nH]3)s2)cc1	-0.9%	nt	nt
CCN1C(=O)[C@@H]2[C@H]3C(=CC[C@H]2C1=O)C(=O)[C@H]1OC1[C@H]3O (stereo partly specified)	-4.5%[13.5 µM]	nt	nt
CC1=Nn2c(nc(-c3ccccc3)c2-c2ccccc2)NC(=O)C1Br (stereo unspecified)	?	-26.6%	1.1
CC1CCCN(c2ccc(C(=O)OCn3nnc4ccccc4c3=O)cc2[N+](=O)[O-])C1 (stereo unspecified)	-2.2%	15.8µM*	-10.1

Bioassay records (PubChem BioAssay)
